Source: PubChem BioAssay (several laboratories)
Hits are enriched below; roughly 3.5% of the tested compounds scored in any of these assays.
Mcl1 Bid PPI: Mcl-1/Bid interaction inhibition; TR-FRET Mcl-1/Bid-Dy647 peptide binding, 1536-well; inhibition, % at 21.7 µM; 0.97% of 220,000 active; AID 1021;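 active = compounds that cut the binding signal by more than half at the single screening dose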;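 note: His-tagged Mcl-1 with europium anti-His antibody binding Bid BH3 peptide; 0% = Mcl-1 plus peptide wells and 100% = peptide-only wells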
14-3-3 Bad PPI: disrupts binding of bovine 14-3-3 zeta to phospho-Bad peptide; P63103; TR-FRET 14-3-3zeta/Dy647-pBad peptide displacement, 1 h; inhibition, % at 21.7 µM; 0.71% of 220,000 active;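 active = inhibition above about 70%, limit read from the data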;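 note: 0% = full 14-3-3 plus peptide FRET controls and 100% = background without 14-3-3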
Hck Nef HTS: human Hck-Nef kinase inhibition; inhibition, % at 20 µM; P08631; AID 463187; 0.68% of 220,000 active; Recombinant Hck-YEEI plus Nef, Z-Lyte FRET kinase assay;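 active = Hck-Nef kinase inhibition above about 50%, limit read from the data; inactive = inhibition below that limit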;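 note: 0% = DMSO with Hck plus Nef and 100% = Hck alone without Nef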
Mcl1 Noxa PPI: disrupts binding of human Mcl-1 to Noxa peptide | inhibition, % at 21.7 µM | AID 1022 | 1.5% of 220,000 active | Q07820 | TR-FRET Mcl-1/Noxa peptide binding, 2 h;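 active = compounds that cut the protein-peptide binding signal by more than 50% relative to plate controls in a single-dose test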;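 note: His-tagged Mcl-1 with rhodamine Noxa BH3 peptide and terbium anti-His antibody; 0% = Mcl-1 plus Noxa peptide wells and 100% = peptide-only wells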
Bim-Mcl-1: disrupts Bim peptide binding to human Mcl-1; Q07820; Bead-based flow cytometry, Bim peptide-Mcl-1 binding; inhibition, % at 10 µM; 0.1% of 190,000 active; AID 1009; in the data active = inhibition above about 40%;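 note: 0% = no compound tracer wells and 100% = peptide blocker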
eIF4E-4G inh: inhibitors of eIF4E and eIF4G interaction in translation initiation. P63073+Q04637. TR-FRET eIF4E-eIF4GI(517-606) binding, 2 h. inhibition, % at 21.7 µM. 0.37% of 220,000 active;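 active = inhibition above about 30%, limit read from the data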;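 note: 0% = full FRET control wells and 100% = background wells lacking eIF4GI fragment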
Target sequence (P63073 whole entry, looked up, the tested form may be a part): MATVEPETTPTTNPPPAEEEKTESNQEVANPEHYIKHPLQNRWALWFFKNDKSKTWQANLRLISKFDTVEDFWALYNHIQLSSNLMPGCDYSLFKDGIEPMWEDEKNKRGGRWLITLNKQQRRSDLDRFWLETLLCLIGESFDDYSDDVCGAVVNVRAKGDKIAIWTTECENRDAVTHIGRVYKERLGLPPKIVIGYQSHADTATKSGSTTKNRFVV
Target sequence (Q04637 whole entry, looked up, the tested form may be a part): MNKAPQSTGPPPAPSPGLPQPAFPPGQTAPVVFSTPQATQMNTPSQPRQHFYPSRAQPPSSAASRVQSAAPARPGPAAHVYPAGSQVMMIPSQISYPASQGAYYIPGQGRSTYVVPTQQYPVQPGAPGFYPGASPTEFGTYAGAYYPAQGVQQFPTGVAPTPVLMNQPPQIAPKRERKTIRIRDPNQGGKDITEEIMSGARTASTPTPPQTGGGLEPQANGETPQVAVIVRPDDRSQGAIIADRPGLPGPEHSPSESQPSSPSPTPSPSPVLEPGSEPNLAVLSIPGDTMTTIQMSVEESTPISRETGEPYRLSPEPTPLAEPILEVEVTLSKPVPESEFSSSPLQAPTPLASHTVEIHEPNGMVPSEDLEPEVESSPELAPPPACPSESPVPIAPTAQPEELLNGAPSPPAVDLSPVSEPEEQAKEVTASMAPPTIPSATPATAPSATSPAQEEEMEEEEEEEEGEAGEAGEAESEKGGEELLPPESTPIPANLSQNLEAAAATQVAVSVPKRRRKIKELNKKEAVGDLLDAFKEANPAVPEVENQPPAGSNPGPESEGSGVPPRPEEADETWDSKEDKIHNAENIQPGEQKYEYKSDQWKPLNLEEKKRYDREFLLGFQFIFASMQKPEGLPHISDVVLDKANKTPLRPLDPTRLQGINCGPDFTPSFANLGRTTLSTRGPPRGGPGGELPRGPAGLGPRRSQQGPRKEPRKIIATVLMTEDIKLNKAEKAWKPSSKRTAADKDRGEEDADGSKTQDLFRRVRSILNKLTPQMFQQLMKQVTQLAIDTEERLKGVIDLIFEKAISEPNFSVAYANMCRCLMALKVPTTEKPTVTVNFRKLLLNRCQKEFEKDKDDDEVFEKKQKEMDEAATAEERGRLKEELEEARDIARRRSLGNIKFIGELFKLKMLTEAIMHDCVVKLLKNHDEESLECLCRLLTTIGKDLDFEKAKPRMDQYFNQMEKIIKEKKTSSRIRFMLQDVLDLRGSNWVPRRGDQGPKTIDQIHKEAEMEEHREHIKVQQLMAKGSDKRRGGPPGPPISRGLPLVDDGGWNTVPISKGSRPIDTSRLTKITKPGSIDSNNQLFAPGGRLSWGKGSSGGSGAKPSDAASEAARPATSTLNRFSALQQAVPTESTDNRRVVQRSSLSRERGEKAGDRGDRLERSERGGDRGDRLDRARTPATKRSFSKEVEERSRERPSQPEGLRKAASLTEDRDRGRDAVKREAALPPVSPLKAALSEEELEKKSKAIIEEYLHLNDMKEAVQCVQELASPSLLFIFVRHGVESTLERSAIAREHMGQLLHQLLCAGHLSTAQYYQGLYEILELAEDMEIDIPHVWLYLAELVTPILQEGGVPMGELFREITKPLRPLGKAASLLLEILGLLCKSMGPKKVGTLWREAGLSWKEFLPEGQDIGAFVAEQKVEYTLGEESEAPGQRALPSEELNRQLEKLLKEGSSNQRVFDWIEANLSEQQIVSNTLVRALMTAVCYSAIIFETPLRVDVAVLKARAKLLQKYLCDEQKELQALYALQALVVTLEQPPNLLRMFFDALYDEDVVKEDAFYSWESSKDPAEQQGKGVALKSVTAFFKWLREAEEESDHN
Active calls of the source: *; . = no result shown; [ ] = dose if it differs, or a comment.

SMILES | Mcl1 Bid PPI | 14-3-3 Bad PPI | Hck Nef HTS | Mcl1 Noxa PPI | Bim-Mcl-1 | eIF4E-4G inh
Cc1nc2nc(-c3cccs3)cn2nc1C | -27.4 | -0.6 | -7.9 | 61.6* | 0.0 | -10.6
Cc1ccc(S(=O)(=O)N2CCC(=O)N(C(COCc3cccc(C)c3)Cc3ccccc3)CC2)cc1 (stereo not drawn) | -7.9 | 6.7 | -7.0 | -5.4 | -2.0 | 2.8
Cc1ccc(/C=C2\SC(=S)N(C3CCS(=O)(=O)C3)C2=O)o1 (stereo not drawn) | -58.8 | -2.8 | 24.3 | -5.9 | 7.0 | 2.8
Cc1ccccc1OCC(=O)NCCC1=CCCCC1 | -19.3 | 82.5* | 2.3 | -4.2 | -8.0 | 6.3
COc1ccc(C2CC(c3ccc4ccccc4c3OC(C)=O)=NN2C(C)=O)cc1 (stereo not drawn) | 8.3 | 1.3 | 20.7 | 1.3 | . | -1.6
COc1ccc2nc(S(=O)Cc3ncc(C)c(OC)c3C)[nH]c2c1 (stereo not drawn) | 11.3 | -4.3 | 5.6 | 84.4* | -1.0 | 8.8
COc1ccc(C2CC(=O)C3=C(C2)Nc2ccccc2NC3c2coc3ccccc3c2=O)cc1OC (stereo not drawn) | -43.2 | 8.7 | 2.3 | 10.1 | 42.0* | -0.9
CCCC(=O)N1CCN(c2ccc(NC(=S)NC(=O)CC)cc2)CC1 | -43.7 | -5.8 | 0.4 | . | -1.0 | 2.7
O=C1/C(=C/c2ccc(O)c(O)c2)Oc2cc(O)ccc21 | -82.7 | 5.8 | -18.2 | 74.5* | . | -10.0
COc1ccc(OCCSCc2nnc(NC(=O)Nc3ccc(Cl)cc3)s2)cc1 | -0.2 | 0.9 | 3.5 | 42.1 | 1.0 | 5.4
CC(=O)NC1=C(NC2CCS(=O)(=O)C2)C(=O)c2ccccc2C1=O (stereo not drawn) | -16.3 | -4.7 | -0.5 | 94.3* | 3.0 | -1.5
CC(C)Nc1nnc(SCC(=O)Nc2ccc3c(c2)C(=O)c2ccccc2C3=O)s1 | -16.9 | -14.8 | 16.1 | 78.0* | 3.0 | -5.2
CCn1c(C2CC(=O)N(Cc3ccccc3)C2)nc2ccccc21 (stereo not drawn) | -11.3 | 14.2 | 0.1 | -9.3 | 0.0 | 51.9*[fluorescence artefact?]
CCCC(c1nnnn1C1CCCC1)N1CCN(c2ccccc2F)CC1 (stereo not drawn) | -7.1 | 81.5* | 7.8 | 4.2 | -3.0 | 0.5
COc1cccc(OC)c1OCC(O)CN1CCN(c2ccccc2)CC1 (stereo not drawn) | -25.0 | 71.9* | -2.3 | 15.8 | 1.0 | 0.3
COc1ccc(C(=O)NC(=S)Nc2ccc3oc(=O)ccc3c2)cc1OC | 6.9 | 8.2 | -0.6 | 4.8 | -19.0 | -3.2
O=c1/c(=C/c2ccccn2)sc2nc3ccccc3n12 | 46.9 | 15.7 | 20.2 | 43.7 | 0.0 | -11.9
Fc1ccc(Cn2nnnc2C(c2ccc(Cl)cc2)N2CCSCC2)cc1 (stereo not drawn) | 14.0 | 53.0 | 0.9 | 10.9 | 43.0* | 9.3
Cc1c(O)c(CN2CCCCC2)cc2c3c(c(=O)oc12)CCC3 | -13.8 | -1.4 | 8.7 | -6.9 | 0.0 | -6.0
Nc1ccc(N2CCCCCC2)cc1 | -19.3 | 80.2*[fluorescence artefact?] | -3.3 | 65.0* | 7.0 | 2.5
COc1ccc(C(=O)Nn2cnnc2)cc1OC | -6.5 | -1.0 | -4.6 | 7.5 | . | 4.6
O=C(Nc1ccc2c(c1)OCCO2)NC1(C(F)(F)F)Oc2ccccc2O1 | 68.6* | 33.2 | 1.1 | 24.7 | -1.0 | 3.0
C(=Nc1cccc2c(N=Cc3ccco3)cccc12)c1ccco1 | -15.0 | -0.5 | 16.8 | 58.4* | 4.0 | 9.1
Cc1cc(C(F)(F)F)n2nc(-c3cnn(C)c3C(F)(F)F)c(Br)c2n1 | -3.8 | -9.5 | -10.0 | 7.8 | -1.0 | -2.6
O=C(N/N=C/c1c[nH]c2ccccc12)c1cc(-c2ccc(-c3ccccc3)cc2)n[nH]1 | 51.5* | 54.4 | 16.2 | 46.6 | 0.0 | -10.9
SMILES | Mcl1 Bid PPI | 14-3-3 Bad PPI | Hck Nef HTS | Mcl1 Noxa PPI | Bim-Mcl-1 | eIF4E-4G inh
CCCCn1c(NC(=O)c2ccc(Br)o2)c(S(=O)(=O)c2ccccc2)c2nc3ccccc3nc21 | 35.7 | 36.2 | 84.2* | 27.0 | 3.0 | 16.7
CC(C)N1C(=O)C(O)(C2COC(C)(C)CC2=O)c2ccccc21 (stereo not drawn) | 38.7 | 70.7* | 16.3 | 36.4 | -1.0 | -3.4
O=C(/C=N/O)Nc1ccc(F)cc1 | -10.0 | 16.8 | -0.2 | 10.4 | 2.0 | 53.1*
CC(C)c1cc(-c2cc(C(=O)NCc3ccccc3)on2)nc(NCC2CC2)n1 | -27.4 | -5.3 | 20.2 | -3.4 | . | 2.9
CC(=O)Nc1ccc(-c2csc(NC(=O)c3ccc(C)o3)n2)cc1 | -2.5 | -18.2 | 10.3 | . | -4.0 | 1.1
Nc1ncc(N=Nc2cc(C(=O)O)ccc2Cl)s1 | -65.0 | 45.0 | -1.5 | 66.9* | . | 2.1
CCCn1c(N)c(CC)c(=O)[nH]c1=O | -55.0 | -8.4 | 18.8 | 3.5 | 0.0 | -1.2
Cc1cc2nc3n(c2cc1C)CC1CC(C(=O)NCc2cccc(C(F)(F)F)c2)N(C)C31 (stereo not drawn) | -28.2 | 0.4 | 31.6 | 5.2 | . | -4.8
O=C(Nc1ccc(F)cc1)c1ccc(-n2ccnc2)nc1 | -12.8 | 86.4* | 0.5 | -6.6 | -2.0 | 7.7
O=C(Nc1c(S(=O)(=O)c2ccc(Cl)cc2)csc1Br)c1ccccc1Cl | -56.4 | 0.0 | 12.9 | 3.2 | . | -6.4
Oc1ccc(-c2csc(Nc3ncccn3)n2)c(O)c1 | 40.8 | 7.8 | 25.1 | 71.8* | -2.0 | -4.7
COC(=O)C(C)(C)ONC(=O)Nc1ccccc1[N+](=O)[O-] | -20.1 | 2.6 | -10.2 | -7.7 | 0.0 | 3.5
N#Cc1c(N2CCN(c3ccc(F)cc3)CC2)nc(N)c2c(N)nc3c(c12)CC(=O)N3C1CC1 | -6.2 | -19.2 | 44.6 | 54.6* | 4.0 | 4.8
O=C1c2ccccc2C(=O)C1c1nccc2ccccc12 | 35.2 | 59.5 | 3.1 | 57.5* | 1.0 | -124.9
O=C(Nc1ccc2nc(-c3ccco3)c(-c3ccco3)nc2c1)NC1CC1 | 29.2 | 45.1 | 45.8 | 102.3* | 21.0 | 40.8*[fluorescence artefact?]
Cc1cc(C)nc(SCC(=O)NN=C2CCCC2)n1 | -9.9 | -16.3 | 17.4 | -1.5 | -3.0 | -2.3
COC(=O)c1cc(OC)c(OC)cc1NCC(=O)Nc1ccc(OC)c(OC)c1 | -69.2 | -4.8 | 6.7 | -3.6 | -2.0 | -1.4
CC(C)CCC(CCN1CCCC1)c1ccc2c(c1)OCO2 (stereo not drawn) | 5.8 | 49.4 | 4.4 | 75.1* | . | 1.3
NC(=O)C1CCN(Cc2nc(-c3cccs3)no2)CC1 | -15.7 | -0.9 | -20.0 | -16.3 | . | -2.1
CC(C)NCCOCCSc1ccc(Cl)cc1 | 17.2 | 82.6* | -1.3 | 23.6 | -3.0 | 3.6
O=c1oc2c(CN3CCOCC3)c(O)c(Cl)cc2c2c1CCC2 | -14.0 | -0.7 | 157.8* | 0.7 | -2.0 | 1.8
NS(=O)(=O)c1ccc(NCc2ccccc2OCc2ccccc2F)cc1 | -13.5 | 82.0* | 1.5 | 16.7 | -2.0 | 9.7
